High-throughput results (PubChem BioAssay)
AID504770 – E. coli YBA685 growth inhibition, screen for V. cholerae RctB inhibitors | E. coli YBA685 rctB-dependent plasmid, OD600 growth, 3 h; hits give low values | z-score (test concentration not listed) | 130,000 compounds, 0.27% hits | AID 504770; in the data active means z-score below about -2, passing the limit was not always enough
Mtb MenB inh – blocks the Mycobacterium tuberculosis MenB enzyme. P9WNP5. MenB enzyme assay, absorbance read-out. inhibition, % (test concentration not listed). 100,000 compounds, 0.43% hits. AID 540299; in the data active means inhibition above about 21%, passing the limit was not always enough
Mtb MbtI inh – MbtI salicylate synthase inhibition; P9WFX0; purified MbtI enzyme, fluorescence intensity read-out; inhibition, % (no concentration beside the values); 100,000 compounds, 0.89% hits; AID 493033; in the data active means inhibition mostly above about 56%, no sharp cut-off; inactive means mostly below about 77%
PV pol inh – poliovirus RNA polymerase inhibition; 150,000 compounds, 0.66% hits; poliovirus polymerase elongation, fluorescence polarization; hits give low values; AID 588519; % elongation, % (compound at 16.7 µg/mL); in the data active means % elongation below about 90%
Target sequence (P03300 1749-2209 limits assumed): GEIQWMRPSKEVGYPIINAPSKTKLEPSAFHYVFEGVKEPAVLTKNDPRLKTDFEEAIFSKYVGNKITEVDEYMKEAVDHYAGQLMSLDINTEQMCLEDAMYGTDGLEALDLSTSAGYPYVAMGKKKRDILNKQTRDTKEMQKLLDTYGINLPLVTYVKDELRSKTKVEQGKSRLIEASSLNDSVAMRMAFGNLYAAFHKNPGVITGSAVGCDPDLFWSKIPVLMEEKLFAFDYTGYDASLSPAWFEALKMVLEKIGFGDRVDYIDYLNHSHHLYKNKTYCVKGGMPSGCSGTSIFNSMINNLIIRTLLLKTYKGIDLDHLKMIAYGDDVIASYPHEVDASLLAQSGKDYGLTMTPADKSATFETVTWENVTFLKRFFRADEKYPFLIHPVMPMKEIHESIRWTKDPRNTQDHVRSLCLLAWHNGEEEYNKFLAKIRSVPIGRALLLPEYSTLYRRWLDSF
Hits are given with their value; . = inactive; / = no result given. Most compounds without a hit are left out; they make up all but 1.4% or so of the library.

SMILES	AID504770	Mtb MenB inh	Mtb MbtI inh	PV pol inh
CCOC(=O)c1c(NC(=O)c2ccc(S(=O)(=O)N3CCC(C)CC3)cc2)sc2c1CCN(C)C2	/	/	/	90.0
COc1cccc(NC(=O)Cc2ccc(NC(=O)N3CCCCc4ccccc43)cc2)c1	/	/	/	.
O=[n+]1c2c(n([O-])c3ccccc31)CCC2	-3.3	.	.	.
O=C(O)CN1CCCCC1	.	30.9	.	.
S=C(NCCc1ccccc1)NNc1nc2ccccc2o1	.	.	.	37.0
COC(=O)c1c(-c2cccs2)csc1NC(=O)c1cc(OC)cc(OC)c1	/	/	/	71
CCNc1ncnc2c1nnn2CC	.	.	86	.
COC(=O)c1ccc2nc(NC(=O)c3ccco3)sc2c1	.	/	/	/
Cc1cc2occ(CC(=O)OCc3nc4ccccc4c(=O)n3CC#N)c2cc1C	.	.	.	.
O=c1c(Cl)c[nH]n(-c2ccccc2)c1=O	.	.	.	.
CC(C)(C)C(=O)Nc1cc(NC(=O)C(C)(C)C)cc(C(=O)Nc2ccc(Oc3ccccc3)cc2)c1	.	.	/	.
CCOC(=O)c1c(NC(=O)c2cc(CC)on2)sc(C)c1C	/	/	/	90
COC(=O)c1c(C)[nH]c(C(=O)C(C)Sc2nnc(N)s2)c1C (stereo not drawn)	.	.	.	.
CCc1cccc(NC(=O)/C=C/c2ccco2)c1	.	.	78	.
CCN(CC)c1ccc(NC(=S)NC(C)C)cc1	.	.	.	.
COc1cc(OC)cc(C(=O)NCC(=O)OCC2COc3ccccc3O2)c1 (stereo not drawn)	.	.	.	.
CC1COc2c(N3CCN(C)CC3)c(F)cc3c(=O)c(C(=O)N4CCN(c5ncccn5)CC4)cn1c23 (stereo not drawn)	.	.	.	.
O=C(CO/N=C/c1ccco1)NCc1ccccc1	.	.	51	.
Brc1ccc(-c2csc(NN=C3CCCC3)n2)cc1	.	.	80	.
O=C1c2ccccc2C(=O)N1c1ccccc1	.	.	.	.
CCOC(=O)c1c(-c2ccc(C)cc2)csc1NC(=O)c1cc(-c2ccc(OC)cc2)on1	/	/	/	.
C=Cc1ccc2c(c1)N(C)C(=C)S2	.	/	62	.
Cc1ccc(N2C(=O)N(Cc3cccnc3)c3ccccc3S2(=O)=O)cc1F	.	.	.	.
N=C1SCC(=O)N1c1nccs1	-4.6	.	/	.
CN(C)c1ccc(/C=C/c2noc(-c3ccccc3O)n2)cc1	/	/	/	.
SMILES	AID504770	Mtb MenB inh	Mtb MbtI inh	PV pol inh
Cc1cccc(NC(=S)Nn2c(O)c(C)sc2=S)c1	.	.	93	.
O=C1C=CC(=O)N1CCc1ccc(Cl)cc1	.	.	100.5	.
Cc1ccc(NC(=O)c2ccc(Br)o2)cc1	.	/	.	.
COc1cccc(N2C(=O)/C(=C/C=C/c3ccco3)C(=O)NC2=S)c1	.	.	101	.
CC1CN(Cn2c(=S)oc3ccccc32)CC(C)O1 (stereo not drawn)	.	.	.	90
COc1ccc(C(c2cc3c(cc2O)OCO3)N2CCOCC2)cc1 (stereo not drawn)	.	.	/	.
O=c1cc(CNC2CCCCC2)c2ccccc2[nH]1	.	30	.	.
O=C1Cc2ccccc2C(=O)N1c1cccc(Cl)c1	.	.	.	78
O=C1CCC(OC(=O)c2ccccc2)CC1	.	.	.	.
COC(=O)c1ccccc1NC(=O)Cn1c(=O)c2ccccc2n2nncc12	.	.	.	.
O=C1c2ccccc2C(=O)c2c1oc1c3c(ccc21)OCN(CC1CCCO1)C3 (stereo not drawn)	.	.	.	88.0
CC(CC(=O)NCc1ccccc1)CC1=NS(=O)(=O)c2ccccc2N1 (stereo not drawn)	.	.	.	.
C=CCn1c(-c2ccncc2)n[nH]c1=S	.	.	70	.
CCOC(=O)C1=C(C)NC(=S)NC1c1ccc(-c2ccccc2Cl)o1 (stereo not drawn)	.	60.4	.	.
c1coc(CSCc2ccc3nonc3c2)c1	.	/	/	/
O=C(O)c1ccc(Br)c(C(=O)O)c1	.	.	/	.
COc1ccc(S(=O)(=O)N=S(C)(=O)c2ccc(C)cc2)cc1 (stereo not drawn)	.	/	/	/
CCOC(=O)c1cc2c(ccn2-c2ccc(F)cc2)n1CC(=O)c1ccc2c(c1)OCCO2	.	.	.	.
CCN(CC)C(=O)CSc1nnc(COc2ccc(Br)cc2)o1	.	.	.	.
Cn1c(SCc2nc(-c3ccccc3)no2)nnc1C1CCCCC1	.	/	/	/
Cc1cccc(NC2=NCC(=O)N2Cc2ccccc2)c1	.	.	.	87.0
Fc1ccc(C(c2nnnn2Cc2ccccc2)N2CCSCC2)cc1 (stereo not drawn)	.	.	.	.
CCC(C)NC(=S)Nc1ccccc1 (stereo not drawn)	.	30	.	.
CCCSc1nc2ccccc2n1CC(=O)Nc1ccc(C(N)=O)cc1	.	.	.	.
CCN(CC)C(=O)c1sc(NC(=S)N(C)Cc2cn(CC)nc2C)c(C(=O)OC)c1C	.	.	.	.
SMILES	AID504770	Mtb MenB inh	Mtb MbtI inh	PV pol inh
CC1CC(C)CN(S(=O)(=O)c2ccc(CN3C(=O)c4cccnc4C3=O)cc2)C1 (stereo not drawn)	.	.	.	.
O=C(COC(=O)CSc1n[nH]c(-c2ccccc2)n1)NC1CCCCC1	.	.	/	84
COCC(C)Nc1nc(-c2ccccc2F)cs1 (stereo not drawn)	.	.	.	.
CCCOC1(NC(=O)c2ccc(C)cc2)C(C)=CC(=O)C=C1C	.	/	/	/
Cc1ccc(-n2ncc3c(NC4CCCCC4)ncnc32)c(C)c1	.	/	/	/
CCOC(=O)c1c(NC(=O)c2cc(-c3ccccc3OC)on2)sc(C)c1C	/	/	/	73
Cc1ccc(CC(C#N)Sc2nnc(C)n2Cc2ccccc2)cc1 (stereo not drawn)	.	.	.	.
CCOC(=O)c1c(NC(=O)c2ccc(Br)cc2)sc2c1CCCC2	/	/	/	87.0
O=C(CCC(=O)c1ccc(Cl)cc1)OC1CCCCC1=O (stereo not drawn)	.	.	.	66.0
CN(c1ccc(-c2csc(-c3cccs3)n2)cc1)S(C)(=O)=O	.	.	.	88
O=c1cc(-c2ccccc2)nc(Nc2nc3ccccc3o2)[nH]1	.	.	.	68
COc1ccc2c(c1)nc(SCC(C)O)n2C (stereo not drawn)	.	/	.	.
CCOC(=O)c1c(-c2ccccc2)csc1NC(=O)c1cc(-c2cccc(Cl)c2)on1	/	/	/	84
Cc1[nH]n(-c2ccccc2)c(=O)c1N=O	.	.	.	.
CCN(CC)S(=O)(=O)c1ccc(Cl)c(C(=O)OC)c1	.	.	.	.
CC(C)c1cc(NNC(N)=O)cc(C(C)C)c1O	.	.	.	.
O=C(NC(NCC12CC3CC(CC(C3)C1)C2)(C(F)(F)F)C(F)(F)F)c1ccccc1	.	.	/	.
N#CCc1ccc(OC(F)F)cc1	.	.	.	31
O=C(O)c1cccnc1SCc1ccc(F)cc1	.	.	.	/
O=C(CCn1cnc2onc(-c3ccc(F)cc3)c2c1=O)NCc1cccc(Cl)c1	.	.	.	.
Cc1[nH]n(-c2ccc(Br)cc2)c(=O)c1C1=c2ccccc2=NC1=O	.	.	64.0	.
CCC(=O)NCCCc1nc2ccccc2n1Cc1ccccc1C	.	/	/	/
